Experimental data: PubChem BioAssay AID1159580 (chemical genetic matrix, 2015)
Hit rate of the full screen: of about 5,500 compounds, about 2,000 (36%) were called active. Not shown: some 18% with an inconclusive outcome. Rule as the data show it: active = normalized growth mostly below about 0.91 (no sharp cut-off); inconclusive = no clear call, values can overlap the other calls; inactive = mostly above about 0.92. Some of the results follow.

Assay: chemical genetic growth profiling, strain panel (AID 1159580);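 also: tested at 20 µM; growth read once vehicle control cultures reached saturation at 30 °C; 1 = growth at the plate median or of vehicle wells; lower values mean less growth of the strain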
Conditions: S. cerevisiae deletion strains, growth OD

Measured: normalized growth

COc1ccc(/C=C/C(=O)Nc2ccccc2C(=O)O)cc1OC
inactive: locus YAL013W, strain DEP1, active compounds read low 1.03 | locus YAL040C, strain CLN3, active compounds read low 0.97 | locus YCL061C, strain MRC1 (second series), active compounds read low 0.99 | locus YDR150W, strain NUM1, active compounds read low 0.994 | locus YDR363W, strain ESC2, active compounds read low 1.01 | locus YER002W, strain NOP16, active compounds read low 0.985 | locus YMR263W, strain SAP30, active compounds read low 0.996 | locus YMR307W, strain GAS1, active compounds read low 1.01 | locus YNL175C, strain NOP13, active compounds read low 0.979 | locus YNL197C, strain WHI3, active compounds read low 0.964 | locus YNL224C, strain SQS1, active compounds read low 0.999 | locus YNL322C, strain KRE1, active compounds read low 1.02 | locus YOR083W, strain WHI5 (second series), active compounds read low 0.964 | locus YPL055C, strain LGE1, active compounds read low 1.05 | locus YPL241C, strain CIN2, active compounds read low 0.991

COc1ccc(/C=C/C(=O)c2ccc(O)cc2O)cc1
active: locus YAL021C, strain ccr4, active compounds read low 0.643 | locus YAL026C, strain drs2, active compounds read low 0.39 | locus YAL030W, strain snc1, active compounds read low 0.477 | locus YBL061C, strain skt5, active compounds read low 0.371 | locus YBR009C, strain hhf1, active compounds read low 0.329 | locus YBR023C, strain chs3, active compounds read low 0.296 | locus YBR171W, strain sec66, active compounds read low 0.736 | locus YBR231C, strain swc5, active compounds read low 0.35 | locus YBR279W, strain paf1, active compounds read low 0.486 | locus YCL011C, strain gbp2, active compounds read low 0.414 | locus YCL016C, strain dcc1, active compounds read low 0.398 | locus YCL061C, strain MRC1, active compounds read low 0.494 | locus YCL069W, strain vba3, active compounds read low 0.436 | locus YCR088W, strain abp1, active compounds read low 0.637 | locus YDL005C, strain med2, active compounds read low 0.412 | locus YDL040C, strain nat1, active compounds read low 0.68 | locus YDR001C, strain nth1, active compounds read low 0.546 | locus YDR069C, strain doa4, active compounds read low 0.815 | locus YDR137W, strain rgp1, active compounds read low 0.218 | locus YDR159W, strain sac3, active compounds read low 0.355 | locus YDR195W, strain ref2 0.69 | locus YDR297W, strain sur2, active compounds read low 0.643 | locus YDR334W, strain swr1, active compounds read low 0.383 | locus YDR335W, strain msn5, active compounds read low 0.477 | locus YDR392W, strain spt3, active compounds read low 0.107 | locus YEL003W, strain gim4, active compounds read low 0.333 | locus YEL037C, strain rad23, active compounds read low 0.678 | locus YEL061C, strain CIN8 (second series), active compounds read low 0.222 | locus YER015W, strain faa2, active compounds read low 0.496 | locus YER016W, strain bim1, active compounds read low 0.488 | locus YER111C, strain swi4, active compounds read low 0.193 | locus YER155C, strain BEM2 (second series), active compounds read low 0.125 | locus YFR010W, strain ubp6, active compounds read low 0.661 | locus YGL167C, strain pmr1, active compounds read low 0.782 | locus YGL173C, strain kem1, active compounds read low 0.326 | locus YGL227W, strain vid30, active compounds read low 0.246 | locus YGL240W, strain doc1, active compounds read low 0.349 | locus YGL253W, strain hxk2, active compounds read low 0.23 | locus YHR013C, strain ard1, active compounds read low 0.352 | locus YHR027C, strain rpn1, active compounds read low 0.59 | locus YHR030C, strain SLT2, active compounds read low 0.458 | locus YHR079C, strain IRE1, active compounds read low 0.48 | locus YHR142W, strain chs7, active compounds read low 0.175 | locus YJL092W, strain hpr5, active compounds read low 0.523 | locus YJL095W, strain BCK1 (second series), active compounds read low 0.187 | locus YJL095W, strain BCK1, active compounds read low 0.423 | locus YJL115W, strain asf1, active compounds read low 0.56 | locus YJL129C, strain trk1, active compounds read low 0.386 | locus YJL154C, strain vps35, active compounds read low 0.697 | locus YJL164C, strain tpk1, active compounds read low 0.324 | locus YJL166W, strain qcr8, active compounds read low 0.266 | locus YJL187C, strain SWE1, active compounds read low 0.492 | locus YJR066W, strain TOR1, active compounds read low 0.439 | locus YKL160W, strain elf1, active compounds read low 0.299 | locus YKR026C, strain gcn3, active compounds read low 0.784 | locus YKR091W, strain srl3, active compounds read low 0.699 | locus YLL001W, strain dnm1, active compounds read low 0.528 | locus YLL026W, active compounds read low 0.267 | locus YLL041C, strain sdh2, active compounds read low 0.615 | locus YLR027C, strain aat2, active compounds read low 0.369 | locus YLR113W, strain HOG1, active compounds read low 0.361 | locus YLR221C, strain rsa3, active compounds read low 0.28 | locus YLR258W, strain gsy2, active compounds read low 0.476 | locus YLR262C, strain YPT6 (second series), active compounds read low 0.221 | locus YLR320W, strain mms22, active compounds read low 0.14 | locus YLR342W, strain FKS1, active compounds read low 0.313 | locus YLR357W, strain rsc2, active compounds read low 0.633 | locus YLR370C, strain arc18, active compounds read low 0.619 | locus YLR384C, strain iki3, active compounds read low 0.671 | locus YML120C, strain ndi1, active compounds read low 0.336 | locus YMR058W, strain fet3, active compounds read low 0.34 | locus YMR125W, strain sto1, active compounds read low 0.205 | locus YMR129W, active compounds read low 0.707 | locus YMR205C, strain PFK2, active compounds read low 0.26 | locus YMR231W, strain pep5, active compounds read low 0.462 | locus YNL071W, strain lat1, active compounds read low 0.0785 | locus YNL183C, strain NPR1, active compounds read low 0.516 | locus YNL209W, strain ssb2, active compounds read low 0.661 | locus YNL248C, strain rpa49, active compounds read low 0.402 | locus YNL322C, strain KRE1 (second series), active compounds read low 0.618 | locus YNR049C, strain mso1, active compounds read low 0.631 | locus YOR001W, strain rrp6, active compounds read low 0.444 | locus YOR070C, strain gyp1, active compounds read low 0.336 | locus YOR080W, strain dia2, active compounds read low 0.631 | locus YOR083W, strain WHI5, active compounds read low 0.479 | locus YOR106W, strain vam3, active compounds read low 0.38 | locus YOR231W, strain MKK1, active compounds read low 0.495 | locus YOR265W, strain rbl2, active compounds read low 0.535 | locus YOR270C, strain vph1, active compounds read low 0.161 | locus YOR290C, strain snf2, active compounds read low 0.28 | locus YPL051W, strain arl3, active compounds read low 0.273 | locus YPL078C, strain atp4, active compounds read low 0.32 | locus YPL106C, strain sse1, active compounds read low 0.458 | locus YPL240C, strain hsp82, active compounds read low 0.44 | locus YPL256C, strain CLN2, active compounds read low 0.5
